According to PubChem BioAssay AID488857 (Sanford-Burnham Center for Chemical Genomics, 2010):
In all, about 1,400 compounds went through this assay and about 560 (40%) were called active. So high a share suggests a set chosen from earlier hits. This is one part of the list. Unmarked numbers belong to inactive results.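 The calls were made as follows: active = mean inhibition over duplicate tests at 10 µM above 50%; inactive = the rest.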

experiment: ASC/caspase-1 reporter retest in S. cerevisiae at one dose, specificity check for NALP1 project (AID 488857); settings: S. cerevisiae ASC/Caspase-1, beta-galactosidase luminescence, 24 h; at 10 µM; hits give high values

| Compound | inhibition |
| --- | --- |
| O=C(CN1CCCCC1)Nc1nc(-c2ccc(F)c(F)c2)cs1 | 55.9% (active) |
| CN(Cc1ccccc1)C(=O)c1ccc([N+](=O)[O-])o1 | 41.7% |
| C=CCc1cc(Cl)ccc1OCCNCCCOC | 48.5% |
| CCOC(=O)c1nnc(-c2ccc(C)cc2)nc1Sc1ccc(Cl)cc1 | 29.1% |
| CCOc1ccc2nc(SC3CC(=O)N(c4cccc(OC)c4)C3=O)sc2c1 (stereo not drawn) | 85% (active) |
| O=[N+]([O-])/C=C/c1ccc2c(ccn2Cc2ccccc2)c1 | 98.8% (active) |
| CC(C)COC(=O)Nc1nnc(SCc2ccccc2F)s1 | 47.1% |
| O=C(O)CCCCc1nc2ccccc2s1 | 32% |
| CNC(CC(=O)c1ccc([N+](=O)[O-])cc1)C(Cl)(Cl)Cl (stereo not drawn) | 69.4% (active) |
| COc1ccc(C(=O)Cn2c(C(=O)/C=C/c3ccccc3)nc3ccccc32)cc1 | 39% |
| c1ccc(COc2ccc(OCCN3CCCCC3)cc2)cc1 | 39.1% |
| COc1ccc2[nH]c(C)c(CCNC(=S)Nc3cc(C)cc(C)c3)c2c1 | 17% |
| Cc1nc(-c2ccccc2)sc1C(=O)CSc1ccccc1 | 46.5% |
| CC(C)c1nc2sc3c(=O)[nH]c(=S)[nH]c3c2c2c1CCC2 | 32% |
| Fc1ccccc1-c1ccc(/C=N/Nc2nc3ccccc3[nH]2)o1 | 70% (active) |
| c1ccc(-c2c(-c3ccccc3)n(Cc3ccco3)c3ncnc(NCCCn4ccnc4)c23)cc1 | 46.7% |
| Cc1ccc(C(=O)NCCSCc2ccccc2)cc1[N+](=O)[O-] | 52.2% (active) |
| Cc1ccc(C(C[N+](=O)[O-])c2c(C)[nH]n(-c3ccccc3)c2=O)cc1 (stereo not drawn) | 82.5% (active) |
| CCOC(=O)C1CCCN(Cc2ccc(OCC)cc2)C1 (stereo not drawn) | 30.4% |
| Cc1cccc(NC2=C(Cl)C(=O)OC2NC(=O)c2ccccc2)c1 (stereo not drawn) | 23.1% |
| N#Cc1ccc(Oc2nc(Nc3ccc(F)cc3)nc(N3CCCC3)n2)cc1 | 37.5% |
| CN1c2ccccc2Sc2cc(N)ccc21 | 87.7% (active) |
| CCCC(=O)c1ccc(-c2ccccc2)cc1 | 57.2% (active) |
| O=C(CN1CCOCC1)Nc1ccccc1Sc1ccc(Cl)cc1 | 28.6% |
| NS(=O)(=O)c1ccc(NC(=O)COC(=O)c2cn(-c3ccccc3)nc2-c2ccc(F)cc2)cc1 | 33.1% |

| Compound | inhibition |
| --- | --- |
| Cc1cccc(/C(N)=N/OC(=O)c2ccc3c(c2)OCO3)c1 | 55.8% (active) |
| Cc1c([N+](=O)[O-])c(C(=O)Nc2ccc3c(c2)OCCO3)nn1C | 24.6% |
| O=C(/C=C/c1ccc2c(c1)OCCCO2)c1ccccc1O | 61.2% (active) |
| O=C(NC(N1CCOCC1)C(Cl)(Cl)Cl)c1ccc(Br)cc1 (stereo not drawn) | -14.2% |
| COCCN=C1Sc2nc3ccc(C)cc3cc2CN1Cc1ccco1 | 57.1% (active) |
| O=C1CCCc2ccccc2N1Cc1ccc(Cl)cc1Cl | 31.8% |
| CCN1CCN(c2cc(C(C)C)nc3c(-c4ccccc4)c(C)nn23)CC1 | 52.5% (active) |
| O=C(Nc1ccc2oc(-c3ccccc3)nc2c1)c1ccco1 | 96.3% (active) |
| CC1CCN(CCOc2cccc(Br)c2)CC1 | 43.1% |
| Cc1cccc(N2Cc3ccccc3C2=NC(=O)c2ccc(Cl)nc2)c1 | 28.3% |
| O=C(COc1ccc(Cl)cc1)Nc1ccc2c(c1)CCC2 | 71.5% (active) |
| O=C1CC(c2cccc(Cl)c2)CC(O)=C1C=Nc1cccc(Cl)c1 (stereo not drawn) | 53.5% (active) |
| CCCCCCOc1ccc(-c2ccc(C#N)cn2)cc1 | 37.6% |
| O=C1/C(=C/c2ccco2)Cc2ccccc21 | 48.4% |
| O=C(Cn1cccc(C(F)(F)F)c1=O)c1ccc(Cl)cc1 | 20.5% |
| O=C(NCC1CCCO1)C(c1cccs1)N(Cc1cccs1)C(=O)Cn1nnc(-c2cccs2)n1 (stereo not drawn) | 39.1% |
| COc1ccc(-c2cn3cccnc3n2)cc1Br | 78.9% (active) |
| O=C(O)C1CCN(C(=O)c2csc(-c3ccc4c(c3)CCO4)n2)CC1 | 38.6% |
| Cc1n[nH]c(C)c1S(=O)(=O)N1CCN(C2CCCCC2)CC1 | 32.4% |
| Cc1ccc(OCCCCN(C)Cc2ccccc2)c(Br)c1 | 54.8% (active) |
| OC(CSc1c(Cl)cccc1Cl)CN1CCN(c2ccccc2F)CC1 (stereo not drawn) | 50.8% (active) |
| COc1ccc(C(=O)c2c(C(F)(F)F)oc3c2C(=O)c2ccccc2C3=O)cc1 | 20.5% |
| CCc1ccc(C(=O)NCc2ccc(Cl)cc2Cl)cc1 | 49.6% |
| CCCCSc1nnc(CCNC(=O)OC(C)(C)C)o1 | 47.8% |
| O=C(COC(=O)/C=C/c1cccs1)Nc1nc(-c2ccccc2)cs1 | 13.3% |

| Compound | inhibition |
| --- | --- |
| O=C(/C=C\Nc1cccc(F)c1)c1cccs1 | 47.2% |
| O=C(Nc1nccs1)c1sc2ccccc2c1Cl | 80.7% (active) |
| COc1ccc2c(c1)NC(=O)CC(c1ccccc1)=N2 | 43.8% |
| c1ccc(-c2noc(-c3ccccc3-c3ccccc3)n2)cc1 | 23.6% |
| O=C(CCNc1n[nH]c(=O)[nH]c1=O)N/N=C/c1ccc(C(F)(F)F)cc1 | 23.2% |
| Oc1oc(-c2ccccc2)nc1C=Nc1cccc2ccccc12 | 32.5% |
| CCOC(=O)COc1ccc2ccccc2c1/C=C/[N+](=O)[O-] | 99.9% (active) |
| CC(C)Oc1ccc(NC(=O)CCC(=O)O)cc1 | 28.5% |
| Cc1cc(C(C)(C)C)cc(S(=O)(=O)Nc2ccc(O)c(C(=O)O)c2)c1C | 27.8% |
| CCCCCCCCCCCCCCCC[n+]1cccc(C(=O)N(CC)CC)c1 | 93.2% (active) |
| O=C1C2C3C=CC(C2C(=O)N1CCCO)C1C2C(=O)N(CCCO)C(=O)C2C31 (stereo not drawn) | 40.4% |
| O=C(O)C1(c2ccccc2)CCN(S(=O)(=O)c2ccc(Br)cc2)CC1 | 29.4% |
| CCCOc1ccc(C(=O)c2nc3c(n2O)CCCCC3)cc1 | 52% (active) |
| Cn1nc(NC(=O)C(C)(C)C)c2c(F)cccc21 | 23.4% |
| C=CCc1cccc(/C=N/c2nc3ccccc3n2CC)c1O | 31.1% |
| COc1cccc(N2CCN(C3CCCC(C)C3)CC2)c1 (stereo not drawn) | 38% |
| O=c1cc(CSc2ccc(Cl)cc2)[nH]c2[nH]n(-c3ccccc3)c(=O)c12 | 42.8% |
| COC(=O)/C=C/C(=O)Nc1cccc(C(F)(F)F)c1 | 60.1% (active) |
| O=C(/C=C/c1ccccc1)/C=C/c1ccccc1 | 54.5% (active) |
| Cc1cccc(OCCCSc2nc3ccc(C)cc3[nH]2)c1 | 83.2% (active) |
| O=S(=O)(Nc1cc(Sc2cccc3cccnc23)c(O)c2ccccc12)c1ccc(F)cc1 | 90.7% (active) |
| CCCCNCCOCCOc1ccccc1-c1ccccc1 | 55.2% (active) |
| CC1CCN(CCOc2ccc(Cl)c(Cl)c2)CC1 | 56.5% (active) |
| Cn1c2ccccc2c(=O)c2c(=O)n(C3CCCCCC3)c(C3CCCCC3)nc21 | 53.2% (active) |
| O=C(CCl)NC(=O)NC12CC3CC(CC(C3)C1)C2 | 59.9% (active) |

| Compound | inhibition |
| --- | --- |
| O=C(Cc1coc2cc3c(cc12)CCC3)NCC1(N2CCCCC2)CCCCC1 | 45% |
| Cc1cc(Nc2ccccc2)nc2cc(O)ccc12 | 99.1% (active) |
| CCOC(=O)/C(=C/c1ccc(OC(=O)c2ccccc2)cc1)C(C)=O | 59.9% (active) |
| NNC(=S)NCc1cccnc1 | 37.2% |
| CCOC(=O)c1c(C)[nH]c(C)c1C(=O)COC(=O)c1cc2ccccc2cc1O | 55.5% (active) |
| CCCOc1ccc(C(=O)NC(C)C(=O)O)cc1 (stereo not drawn) | 40.4% |
| COc1cc2c(cc1NC(=S)Nc1ccccc1C)oc1ccccc12 | 45.5% |
| O=C(c1cc(-c2ccc(O)cc2)on1)N1CCc2ccccc2C1 | 58.4% (active) |
| Cc1ccc(/C(N)=N/OC(=O)c2ccc(Cl)cc2Cl)cc1 | 46.2% |
| CC(=O)n1cc(-c2ccncc2)c2ccccc21 | 52.4% (active) |
| CC(C)C(NC(=O)CN1C(=O)c2ccccc2S1(=O)=O)C(C)C | 33.5% |
| COCCCNCCOc1cc(C(C)C)ccc1C | 30.4% |
| CC(C)Cn1c(CN(Cc2ccccc2)Cc2ccccc2)nc2c1c(=O)n(C)c(=O)n2C | 35.6% |
| CC(C)C(C(=O)O)N1C(=O)/C(=C/c2cccn2C)SC1=S (stereo not drawn) | 56.4% (active) |
| CC(C)C(=O)Nc1ccc(Nc2ccccc2)cc1 | 68.2% (active) |
| CNc1nc(SCc2ccccc2Cl)nc2c1CCCC2 | 97.2% (active) |
| Cc1cc2ccccc2n1CCNCc1c(C(=O)N2CCOCC2)nc2ccccn12 | 21.8% |
| CCOc1ccc(C(=O)C(CN2CCOCC2)c2ccccc2)cc1 (stereo not drawn) | 52.9% (active) |
| O=C(O)CC(Cn1cnnn1)c1ccccc1 (stereo not drawn) | 29.3% |
| CCOc1nnc(C)c2c(C)n(-c3cccc(Cl)c3)nc12 | 28.1% |
| O=C(CSC1=NS(=O)(=O)c2ccccc21)Nc1ccccc1 | 43.5% |
| Cn1nnc(NC(=O)/C=C/c2ccco2)n1 | 45.4% |
| Cc1ccc(S(=O)(=O)N[C@@H](Cc2ccccc2)C(=O)CCl)cc1 | -4.2% |
